Screening data: PubChem, National Center for Advancing Translational Sciences (NCATS)
HT1080NT lethal: kills 2HG-producing HT-1080-NT fibrosarcoma cells; 1.6% of 360,000 active; AID 686970; Potency, µM (highest dose often 46.1 µM), inactives show at the highest dose activity, negative = less viability, actives largely listed as cytotoxic; HT-1080-NT fibrosarcoma viability, CellTiter-Glo ATP luminescence, 48 h;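 note: NT is the 2HG producing partner of a matched IDH1 knockdown line; potency is the fitted concentration of half-maximal effect; 0% = DMSO-treated cells and -100% = media-only wells without cells; nearly all actives have a fitted effect of over 55% in size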
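HT-1080-NT; 750 cells/well; 5% FBS RPMI; 48 h compound, 37 degrees C; CellTiter-Glo luminescence; curve fitting and curve-class assignment.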
DT40 TDP1 no CPT: qHTS for Inhibitors of human tyrosyl-DNA phosphodiesterase 1 (TDP1): qHTS in cells in absence of CPT; DT40 Tdp1-/- hTDP1 cells, no CPT, ATP luminescence, 48 h; Potency, µM (series often up to 46.2 µM), for inactives: at the highest dose activity change, negative = growth inhibition, usual class: inhibitors; 15% of 420,000 active; note: potency is the fitted concentration of half-maximal effect; nearly all actives have a fitted effect of over 55% in size
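Chicken DT40 Tdp1-/- cells complemented with human TDP1, screened without camptothecin (DMSO vehicle only), 400 cells/well. Compounds pin-transferred, cells incubated at 37 °C for at least 48 hr. Growth read as ATP-dependent luminescence (CellTiter-Glo, 30 min at RT).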
HT1080 IDH1KD tx: HT-1080 IDH1 knockdown cell toxicity (counter line). HT-1080 IDH1 knockdown viability, ATP luminescence, 48 h. 2% of 360,000 active. Potency, µM (doses to about 46.1 µM), without a hit: at the highest dose activity, negative = toxicity, usual class: cytotoxic. AID 686971;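 note: potency is the fitted concentration of half-maximal effect; 0% = DMSO wells and -100% = cell-free medium wells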
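Viability of IDH1-knockdown HT-1080 fibrosarcoma cells was assessed by CellTiter-Glo after 48 h at 37 °C with titrated compound; concentration-effect curves were classified by fit quality and response size.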
IL1B secr inh: inhibitors of inflammasome signaling (IL-1 beta secretion); THP-1 LPS/ATP IL-1B secretion, AlphaLISA, 16 h; active compounds read low; activity change, % at 57.5 µM; 4.7% of 360,000 active; AID 743279; in the data active = activity change below about -50%; inconclusive = mostly about -30% to -49%
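THP-1 cells pretreated 1 hr with compounds (up to 57.5 uM final), then stimulated with LPS (250 ng/mL final) plus ATP (1.25 mM final); secreted IL-1B measured by AlphaLISA after 16 hr, decreased signal indicating inhibition.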
TDP1 cell CPT: growth inhibition of DT40 Tdp1-/-;hTDP1 cells with camptothecin (screen for TDP1 inhibitors). AID 686979. 12% of 420,000 active. Potency, µM (doses to about 46.2 µM), inactives show at the highest dose activity change, negative = growth inhibition, usual class: inhibitors. chicken DT40 Tdp1-/-;hTDP1 cells + 20 nM CPT, ATP luminescence, 48 h; note: potency is the fitted concentration of half-maximal effect; nearly all actives have a fitted effect of over 55% in size
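Cell growth measured by CellTiter-Glo luminescence after a minimum 48 h, 37 C compound exposure with 20 nM CPT in Tdp1-knockout DT40 cells stably expressing hTDP1, seeded 400/well; qHTS titration format.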
* hit, by the source's call; ? = inconclusive; . = not tested or not shown; [ ] = remark or other dose. Shown are actives, neighbours in structure and some others; about 19% of the full set was active somewhere. Unless noted, calls come from the whole dose curve; as a rule, active = well fitted curve in the direction sought with a large enough effect; inconclusive = small, poorly fitted or top-dose-only effect, or another doubt; inactive = no such curve, though single readings can be large; an effect the other way counts as inactive or inconclusive. Unless noted, % is set by controls: 0 for no effect and ±100 for the full control effect.

SMILES	HT1080NT lethal	DT40 TDP1 no CPT	HT1080 IDH1KD tx	IL1B secr inh	TDP1 cell CPT
COc1ccc(/C=N/NC(=O)c2cnccn2)cc1O	-1.0%	-3.8%	-1.6%	9.0	11.2%
CC(=O)Nc1nc(-c2ccccc2)c(-c2ccccc2)o1	-7.7%	-19.7%	-11.3%	-66.3*	-21.2%
O=C(CSc1nc2ccccc2s1)CSc1nc2ccccc2s1	?	-4.9%	5.2%[9.24 µM]	30.0	3.5%
CCc1ccc2ncc(C(=O)c3ccc(C)c(C)c3)c(N3CCC(C(N)=O)CC3)c2c1	.	20.6µM*	.	.	23.1µM*
Cc1ccc(S(=O)(=O)N(C)c2c(C)ccc(S(=O)(=O)NC(C)(C)C)c2C)cc1	-3.2%	-22.0%	1.4%	23.4	7.3%
CCOC(=O)c1sc(NC(=S)NC(=O)C2CCCC2)cc1C	-16.8%	16.4µM*	-25.3%	-6.0	?
N#Cc1c(-n2cccc2/C=N/O)sc2c1CCCC2	7.8%	?	6.3%	-24.4	?
COc1ccccc1OCC(O)CO (centres undefined)	26.5%	-3.3%	9.3%	2.1	2.1%
CCOc1cc(CNC2CCCC2)cc(Cl)c1OCc1ccccc1	20.6µM*	?	?	-23.6	?
COc1ccc(C(=O)C2CCCN(Cc3ccc(C#CCCO)cc3)C2)cc1F (centres undefined)	-14.7%	?	-21.1%	-53.1*	?
CCCOc1ccc(C(=O)Nc2ccc(Cl)c(-c3nc4ncccc4o3)c2)cc1	.	10.3µM*	.	.	23.1µM*
COc1ccc(Nc2nc(N)nc(CCl)n2)cc1	1.46µM*	?	23.1µM*	-59.8*	23.1µM*
CCOc1ccc(N/C(C)=C\C(=O)c2ccc3c(c2)OCCO3)cc1	11.1%	-1.4%	0.8%	-10.9	16.7%
Cc1cc(C)nc(/N=C(\N)Nc2ccccc2-c2ccccc2)n1	?	11.6µM*	?	-98.0*	16.4µM*
COCCNC(=S)N1CCc2cc(OC)c(OC)cc2C1c1cccs1 (centres undefined)	3.2%	-30.2%	5.3%	11.4	10.7%
COc1ccc(C(=O)/C=C/Nc2ccc(S(=O)(=O)Nc3onc(C)c3C)cc2)cc1	-3.8%	?	-19.9%	16.4	-3.3%
COc1cc2c(c(OC)c1OC)-c1c(cc3c(c1O)OCO3)C[C@@H](C)[C@@H](C)C2	-27.4%	?	-15.9%	-3.8	23.1µM*
CCCCn1c(-c2csc(C(C)C)c2)n[nH]c1=S	-7.8%	-11.5%	-1.2%	11.1	-15.2%
Cc1cc(C)c2c(N)c(C(=O)c3ccccc3)sc2n1	16.5%	?	23.1%	-18.5	-27.6%
CCNC(=O)C1CCCN1S(=O)(=O)c1ccc2ccccc2c1 (centres undefined)	-3.9%	-23.4%	-0.2%	0.0	?
COc1cc(CC(=O)OCC(=O)NCc2ccco2)cc(OC)c1OC	12.2%	13.1%	4.1%	2.3	1.6%
O=C(NCc1cccc2[nH]ccc12)C1CCC(=O)N(CCc2ccccc2)C1 (centres undefined)	-0.7%	4.9%	10.9%	22.2	9.1%
Cc1ccc(S(=O)(=O)N2CCCC2C(=O)NCCc2ccccc2)cc1 (centres undefined)	-1.0%	14.6µM*	-3.0%	-2.7	-14.1%
CCOc1cc(C2NN=C(c3ccccc3)S2)ccc1OCc1ccccc1Cl (centres undefined)	2.9%	16.4µM*	-6.8%	48.8	?
O=C(CSc1nccn1Cc1ccccc1)Nc1ccc2c(c1)OCO2	.	-0.9%	.	.	?
SMILES	HT1080NT lethal	DT40 TDP1 no CPT	HT1080 IDH1KD tx	IL1B secr inh	TDP1 cell CPT
CC(=O)N1CCc2c(sc3c2c(=O)n(Cc2ccccc2)c(=O)n3Cc2ccc(C)cc2)C1	.	18.5%	.	.	-6.5%
C[N+]1(C)CCN(CC(O)(c2ccccc2)C2CCCCC2)CC1 (centres undefined)	.	-14.7%	.	.	2.2%
Cc1ccc(S(=O)(=O)N2CCC(C(=O)Nc3ncccc3O)CC2)cc1	-0.6%	15.8%	1.3%	44.7	13.6%
CCOc1cccc(-c2cc(C(=O)N/N=C/c3ccc(OC)c(CN4CCOCC4)c3)c3ccccc3n2)c1	?	16.4µM*	?	-24.0	18.4µM*
O=S(=O)(c1ccc(F)cc1)c1nc(-c2ccccc2)oc1N1CCOCC1	-7.9%	-22.6%	-13.0%	0.0	-25.6%
C=CCOc1ccc(C(=O)c2ccccc2)c(OCC(=O)NC2(C#N)CCCC2)c1	?	?	-18.0%	-60.3*	?
O=C(CSC1=NNC(c2ccccn2)S1)Nc1cccc(Cl)c1 (centres undefined)	?	1.84µM*	?	147.2	1.84µM*
CCn1c2ccccc2c2cc(NC(=O)COC(=O)c3cc(OC)c(OC)cc3OC)ccc21	-0.6%	20.6µM*	4.7%	-5.9	20.6µM*
Cc1ccc2nc(-c3c[nH]c4ccccc34)c(Nc3ccccc3C)n2c1	.	3.26µM*	.	.	16.4µM*
COc1cc(/C=N/NC(=O)c2cccc([N+](=O)[O-])c2)ccc1OCc1ccc(C)cc1	8.6%	-12.6%	4.6%	-2.0	-3.0%
Cc1ccccc1CSc1nc2c([nH]c3ccccc32)c(=O)n1-c1ccccc1	.	-2.0%	.	.	-5.5%
CCCOc1ccc(C2C3=C(Nc4nc(N)[nH]c(=O)c42)c2ccccc2C3=O)cc1 (centres undefined)	-4.8%	?	-21.1%	-54.9*	?
Cc1ccc(S(=O)(=O)c2nc(S(C)(=O)=O)sc2N2CCC(C)CC2)cc1	-0.6%	14.6µM*	?	-83.7*	14.6µM*
CN(C)S(=O)(=O)c1ccc(NC(=O)c2cc(-c3cccs3)nc3ccccc23)cc1	-9.8%	14.6µM*	-0.4%	-17.7	?
CCCc1c(-c2ccc(Cl)cc2)ncn1CCc1ccccc1OC	?	5.8µM*	?	-92.9*	6.51µM*
Cc1ccc(S(=O)(=O)N2CCC(C(=O)NNC(=O)c3ccccc3O)CC2)cc1C	-25.2%	?	?	7.9	?
CC(C)=CCCC(C)CN1CCC(N2CCC(C(=O)NC(C)C)CC2)CC1 (centres undefined)	-2.6%	16.4µM*	-7.9%	-24.8	23.1µM*
CCN=c1scc(-c2ccco2)n1/N=C/c1ccc(OC)c(O)c1	12.6%	?	10.9%	-6.4	-20.8%
O=S(=O)(c1ccc(SCc2ccc(Cl)cc2)nc1)N1CCCC1	-16.3%	14.6µM*	0.6%	-3.1	?
O=C(CN1C(=O)CSc2ccc(S(=O)(=O)N3CCOCC3)cc21)NCCCN1CCCCC1	5.0%	12.7%	7.3%	11.7	5.3%
